In PubChem BioAssay (EPA / NIEHS):
Active and inactive are the calls of the source. Rule for the calls: active = hit-call score of the fitted dose curve at least 0.9, where 1 is the maximum; inactive = score below 0.9.

Tests used:
[1] = ATG_GLI_CIS: Attagene CIS-FACTORIAL HepG2 Assay for human Zinc Finger Protein GLI1 (AID 2282945); conditions: HepG2, Attagene cis-factorial reporter mRNA, GLI element; actives raise or lower the signal
Procedure, shortened: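 Bidirectional curve fits relative to DMSO, using reporter mRNA levels from RT-PCR plus capillary electrophoresis. Cells were HepG2 transiently carrying cis-regulated reporter constructs, harvested 24 h after dosing.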

[2] = biological target: Bile acid receptor (Homo sapiens) (UniProt Q96RI1); assay: ATG_IR1_CIS: Attagene CIS-FACTORIAL HepG2 Assay for human Nuclear Receptor Subfamily 1 Group H Member 4 (NR1H4), IR1 submotif (AID 2282946); conditions: IR1 reporter transcription, actives raise or lower the signal
Procedure, shortened: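 HepG2 cells transiently transfected with multiplexed cis-element reporter units read endogenous transcription factor activity. After 24 h compound exposure, reporter mRNA was quantified by RT-PCR, fluorescent labelling, HpaI digestion and capillary electrophoresis; bidirectional fitting versus DMSO baseline.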

[3] = ATG_ISRE_CIS: Attagene CIS-FACTORIAL HepG2 Assay for human Interferon Regulatory Factor 1 (IRF1) binding to an Interferon-Stimulated Response Element (ISRE) (AID 2282948); conditions: HepG2 ISRE cis-reporter (Attagene), mRNA transcription readout; actives raise or lower the signal
Procedure, shortened: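 Uses HepG2 liver cells transfected with cis-regulated reporters and measures mRNA 24 h post-dosing through RT-PCR, primer-extension labelling and capillary electrophoresis, with DMSO as negative control.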

[4] = ATG_M_32_CIS: Attagene CIS-FACTORIAL HepG2 Assay for M32 Transcription Factor (Internal Marker) (AID 2282949); conditions: HepG2 Attagene cis-factorial M32 reporter, mRNA; actives raise or lower the signal;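 note: background control marker of the multiplexed CIS panel rather than a real target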
Procedure, shortened: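 Using DMSO as baseline, bidirectional curve fits were applied to reporter mRNA signals. These came from transiently transfected HepG2 cells exposed for 24 h, with RNA analysed by RT-PCR, FAM primer extension, HpaI digestion and CE.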

[5] = ATG_M_06_CIS: Attagene CIS-FACTORIAL HepG2 Assay for M06 Transcription Factor (Internal Marker) (AID 2282950); conditions: HepG2 Attagene CIS-FACTORIAL M06 internal marker reporter; actives raise or lower the signal
Procedure, shortened: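 Measured 24 h post-dosing in transiently transfected HepG2 cells, this internal-marker endpoint reports reporter mRNA via RT-PCR with fluorescent primer extension and capillary electrophoresis. DMSO served as negative control and baseline for bidirectional fitting.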

[6] = biological target: Hypoxia-inducible factor 1-alpha (Homo sapiens) (UniProt Q16665); assay: ATG_HIF1a_CIS: Attagene CIS-FACTORIAL HepG2 Assay for human Hypoxia Inducible Factor 1 (HIF1A) (AID 2282951); conditions: HepG2 Attagene cis-factorial HIF1a reporter transcription; actives raise or lower the signal
Procedure, shortened: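 RT-PCR/capillary electrophoresis fluorescence readout of reporter transcripts from endogenous-TF-driven cis elements in transfected HepG2 cells, 24 h exposure; activity fitted in both directions against DMSO controls.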

[7] = biological target: Hepatocyte nuclear factor 6 (Homo sapiens) (UniProt Q9UBC0); assay: ATG_HNF6_CIS: Attagene CIS-FACTORIAL HepG2 Assay for human Hepatocyte Nuclear Factor 6 (HNF6) (AID 2282952); conditions: HepG2 Attagene cis-factorial HNF6 reporter transcription; actives raise or lower the signal
Procedure, shortened: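 Activity values derive from bidirectional fitting against DMSO of reporter mRNA levels, measured by capillary electrophoresis of labelled RT-PCR products from HepG2 cells exposed 24 h.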

[8] = biological target: Heat shock factor protein 1 (Homo sapiens) (UniProt Q00613); assay: ATG_HSE_CIS: Attagene CIS-FACTORIAL HepG2 Assay for human Heat Shock Transcription Factor 1 (HSE) (AID 2282953); conditions: HepG2 HSE cis-reporter, Attagene RNA transcription; actives raise or lower the signal
Procedure, shortened: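 Reporter mRNA induction in HepG2 is measured 24 h after dosing, using transiently transfected multiplexed cis-regulated reporter units. Signal comes from capillary electrophoresis of labelled RT-PCR products, with DMSO as negative control.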

[9] = ATG_MRE_CIS: Attagene CIS-FACTORIAL HepG2 Assay for human Metal Responsive Element (MRE) (AID 2282954); conditions: HepG2 MRE cis-reporter transcription, Attagene multiplex; actives raise or lower the signal
Procedure, shortened: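 Multiplexed cis-reporter assay in human HepG2 liver cells, 24 h incubation with test chemical. Reporter transcripts measured by RT-PCR and capillary electrophoresis; values from bidirectional curve fitting versus DMSO.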

[10] = ATG_GRE_CIS: Attagene CIS-FACTORIAL HepG2 Assay for human Glucocorticoid Response Elements (GRE) (AID 2282947); conditions: HepG2 GRE cis-reporter, Attagene multiplex mRNA; actives raise or lower the signal
Procedure, shortened: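 Multiplexed cis-reporter mRNA induction, HepG2, 24 h post-dose. RT-PCR, FAM-labelled, HpaI-digested amplicons by CE. Bidirectional fit vs DMSO.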

Measured: AC50

Heat shock factor protein 1 (Homo sapiens), sequence (Q00613 whole entry, looked up): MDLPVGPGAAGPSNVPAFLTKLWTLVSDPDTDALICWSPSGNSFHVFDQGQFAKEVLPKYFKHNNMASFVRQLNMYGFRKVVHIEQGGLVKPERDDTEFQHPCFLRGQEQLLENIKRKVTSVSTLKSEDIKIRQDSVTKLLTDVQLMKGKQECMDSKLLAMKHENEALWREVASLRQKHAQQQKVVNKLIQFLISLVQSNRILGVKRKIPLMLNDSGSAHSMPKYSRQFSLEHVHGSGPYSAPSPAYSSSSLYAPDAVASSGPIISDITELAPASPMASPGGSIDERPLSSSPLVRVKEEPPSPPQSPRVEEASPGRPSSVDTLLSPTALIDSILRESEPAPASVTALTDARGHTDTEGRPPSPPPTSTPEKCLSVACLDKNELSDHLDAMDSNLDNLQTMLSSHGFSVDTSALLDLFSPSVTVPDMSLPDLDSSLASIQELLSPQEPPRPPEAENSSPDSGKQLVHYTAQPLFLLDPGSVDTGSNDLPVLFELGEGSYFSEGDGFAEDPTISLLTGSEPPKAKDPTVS
Bile acid receptor (Homo sapiens), sequence (Q96RI1 whole entry, looked up): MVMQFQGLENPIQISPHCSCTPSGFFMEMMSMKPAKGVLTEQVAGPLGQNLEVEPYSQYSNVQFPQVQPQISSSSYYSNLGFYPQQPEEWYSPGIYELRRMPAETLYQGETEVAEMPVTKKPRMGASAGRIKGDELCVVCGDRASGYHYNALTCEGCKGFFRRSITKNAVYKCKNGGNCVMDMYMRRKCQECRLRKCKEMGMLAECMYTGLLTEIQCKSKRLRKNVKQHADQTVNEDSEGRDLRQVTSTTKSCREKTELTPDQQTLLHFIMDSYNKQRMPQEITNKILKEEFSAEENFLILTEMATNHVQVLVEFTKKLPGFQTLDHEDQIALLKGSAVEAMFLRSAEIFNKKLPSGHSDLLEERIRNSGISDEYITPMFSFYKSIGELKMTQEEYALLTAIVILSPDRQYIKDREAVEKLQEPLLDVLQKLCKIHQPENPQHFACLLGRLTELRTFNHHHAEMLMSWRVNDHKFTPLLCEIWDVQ
Hypoxia-inducible factor 1-alpha (Homo sapiens), sequence (Q16665 whole entry, looked up): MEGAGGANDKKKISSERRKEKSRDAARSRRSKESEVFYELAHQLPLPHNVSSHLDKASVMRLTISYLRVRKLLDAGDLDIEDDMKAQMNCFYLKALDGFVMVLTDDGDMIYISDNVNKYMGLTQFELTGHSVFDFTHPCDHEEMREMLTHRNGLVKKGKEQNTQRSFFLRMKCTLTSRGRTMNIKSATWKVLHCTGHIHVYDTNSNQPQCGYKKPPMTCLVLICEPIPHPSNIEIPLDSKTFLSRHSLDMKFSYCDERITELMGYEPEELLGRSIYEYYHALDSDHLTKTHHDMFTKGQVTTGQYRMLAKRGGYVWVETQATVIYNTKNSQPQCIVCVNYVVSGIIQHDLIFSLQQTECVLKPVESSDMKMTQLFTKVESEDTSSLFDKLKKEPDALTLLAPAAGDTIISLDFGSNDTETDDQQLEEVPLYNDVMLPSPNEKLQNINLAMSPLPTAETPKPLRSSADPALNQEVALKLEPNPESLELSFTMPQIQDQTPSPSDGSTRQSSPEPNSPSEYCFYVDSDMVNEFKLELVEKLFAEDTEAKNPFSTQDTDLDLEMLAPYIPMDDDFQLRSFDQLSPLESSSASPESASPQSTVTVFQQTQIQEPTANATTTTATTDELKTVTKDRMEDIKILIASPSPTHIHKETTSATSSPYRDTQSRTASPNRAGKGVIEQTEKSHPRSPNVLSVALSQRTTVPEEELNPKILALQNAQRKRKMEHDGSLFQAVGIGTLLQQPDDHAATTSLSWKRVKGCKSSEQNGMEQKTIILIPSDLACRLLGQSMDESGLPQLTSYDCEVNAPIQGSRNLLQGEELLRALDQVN
Hepatocyte nuclear factor 6 (Homo sapiens), sequence (Q9UBC0 whole entry, looked up): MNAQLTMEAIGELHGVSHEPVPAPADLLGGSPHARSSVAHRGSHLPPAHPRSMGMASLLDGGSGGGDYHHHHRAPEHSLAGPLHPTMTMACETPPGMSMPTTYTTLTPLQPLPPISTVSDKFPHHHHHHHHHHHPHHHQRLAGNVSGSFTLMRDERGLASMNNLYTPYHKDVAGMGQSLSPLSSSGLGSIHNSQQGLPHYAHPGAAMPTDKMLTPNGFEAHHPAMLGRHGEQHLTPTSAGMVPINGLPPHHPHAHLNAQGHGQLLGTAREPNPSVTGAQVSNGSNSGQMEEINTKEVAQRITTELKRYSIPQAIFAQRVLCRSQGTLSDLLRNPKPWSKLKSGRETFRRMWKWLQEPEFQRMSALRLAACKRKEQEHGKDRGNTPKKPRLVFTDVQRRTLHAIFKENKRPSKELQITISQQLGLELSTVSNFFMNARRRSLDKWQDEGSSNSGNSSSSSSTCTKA

O=C(O)CCC(=O)O
not listed: [10]
inactive: all other assays above

CC(=O)c1ccccc1O
not listed: [10]
inactive: all other assays above

Cc1ccc(S(=O)(=O)N=C=O)cc1
not listed: [2]
inactive: all other assays above

CCCCC(CC)COS(=O)(=O)O (stereo not given)
not listed: [10]
inactive: all other assays above

CC(CC=O)CC(C)(C)C (stereo not given)
not listed: [7] | [10]
inactive: all other assays above

COc1nccnc1CC(C)C
not listed: [10]
inactive: all other assays above

COC(C=C(C)CCC=C(C)C)OC
not listed: [10]
inactive: all other assays above

CN(C)Cc1cc(CN(C)C)c(O)c(CN(C)C)c1
not listed: [7] | [10]
inactive: all other assays above

Cc1noc(NS(=O)(=O)c2ccc(N)cc2)c1C
not listed: [7] | [10]
inactive: all other assays above

CC/C=C\CCOC(=O)c1ccccc1O
not listed: [2]
inactive: all other assays above

Nc1ncnc2nc[nH]c12
not listed: [6] | [10]
inactive: all other assays above

CC(C)(O)Cc1ccccc1
not listed: [2]
inactive: all other assays above

CC(CCC(=O)O)(c1ccc(O)cc1)c1ccc(O)cc1
not listed: [6] | [10]
inactive: all other assays above

CC1CCC(C(C)(C)S)C(=O)C1 (stereo not given)
not listed: [10]
inactive: all other assays above

CCCCCCOC(=O)CCCCC(=O)OCCCCCC
not listed: [7] | [10]
inactive: all other assays above

C=CC(C)(O)CC/C=C(\C)CC (stereo not given)
not listed: [2]
inactive: all other assays above

CC(=O)c1ccc(S(=O)(=O)NC(=O)NC2CCCCC2)cc1
not listed: [6] | [7] | [10]
inactive: all other assays above

Cc1ccc([N+](=O)[O-])cc1N
not listed: [7] | [10]
inactive: all other assays above

Cc1ccccc1CCO
not listed: [7] | [10]
inactive: all other assays above

C=CCNCC=C
active: [6] 28.3 µM
not listed: [7] | [10]
inactive: all other assays above

C=C(C)C(=O)OCC(O)COc1ccc(C(C)(C)c2ccc(OCC(O)COC(=O)C(=C)C)cc2)cc1 (stereo not given)
active: [3] 27 µM | [6] 31.1 µM | [8] 46.9 µM | [9] 52.7 µM
not listed: [10]
inactive: all other assays above

Nc1ccnc(=O)[nH]1
not listed: [2]
inactive: all other assays above

C=CCCCCCCCCOC(C)=O
not listed: [10]
inactive: all other assays above

COCC(=O)O
not listed: [2]
inactive: all other assays above

c1ccc2sc(SSN3CCOCC3)nc2c1
active: [1] 79.4 µM | [2] 105 µM | [6] 32.2 µM | [8] 69.6 µM | [9] 123 µM
inactive: [3] | [4] | [5] | [7]

Cc1ccc(C)c(OCCCC(C)(C)C(=O)O)c1
not listed: [6] | [10]
inactive: all other assays above

CC1C(C)(C)C2=C(C(=O)CCC2)C1(C)C (stereo not given)
not listed: [2]
inactive: all other assays above

CCCCCCCCCCCC(=O)N(C)CC(=O)O
not listed: [2]
inactive: all other assays above

O=C1CCCCCCCCCCC1
not listed: [2]
inactive: all other assays above

c1ccc(Nc2cccc3ccccc23)cc1
active: [1] 54 µM | [3] 24.8 µM | [7] 51.8 µM | [8] 53.8 µM | [9] 49.7 µM
inactive: [10] | [4] | [5] | [6]

Cc1ccc2c(c1)CCCN2
not listed: [2]
inactive: all other assays above

CCCCCC[C@@H](O)C/C=C\CCCCCCCC(=O)OCC(O)CO (stereo not given in full)
active: [1] 143 µM | [10] 149 µM | [4] 160 µM | [6] 67.2 µM | [8] 184 µM | [9] 144 µM
inactive: [3] | [5] | [7]

CC(C)CC(=O)OCc1ccccc1
not listed: [2]
inactive: all other assays above

C=CCOC(=O)c1ccc(C(=O)OCC=C)c(C(=O)OCC=C)c1
not listed: [2]
inactive: all other assays above

CO[Si](C)(C)OC
not listed: [2]
inactive: all other assays above

N#Cc1ccc(C2CCCc3cncn32)cc1 (stereo not given)
not listed: [2]
inactive: all other assays above

CCCCCOC(=O)CCCCC
not listed: [2]
inactive: all other assays above

CC(C)CCCCCOC(=O)CS
not listed: [2]
inactive: all other assays above

CCCCOCCOCCOC(C)=O
not listed: [2]
inactive: all other assays above

Oc1ccccc1Cc1ccccc1O
active: [3] 149 µM | [6] 134 µM | [9] 124 µM
not listed: [2]
inactive: all other assays above

CC(C)c1cc(C(C)C)cc(C(C)C)c1
active: [1] 146 µM | [3] 176 µM | [4] 162 µM
not listed: [2]
inactive: all other assays above

CC(=O)CC(=O)Nc1ccccc1C
not listed: [2]
inactive: all other assays above

CC1(C)[C@@H]2CC[C@@]1(C)C(=O)C2
not listed: [2]
inactive: all other assays above

C=C(C)C(=O)OCCCCCCCCCCCC
not listed: [2]
inactive: all other assays above

O=C(Cl)c1ccc(C(=O)Cl)cc1
not listed: [2]
inactive: all other assays above

CC(=O)OC/C=C(/C)CCC=C(C)C
not listed: [2]
inactive: all other assays above

CC(=O)OC(C)c1ccccc1 (stereo not given)
not listed: [2]
inactive: all other assays above

CCCCOC(=O)C(C)CC (stereo not given)
not listed: [2]
inactive: all other assays above

CC(=O)CCC1=C(C)CCCC1(C)C
not listed: [2]
inactive: all other assays above

CC(C)COC(=O)CC(C(=O)OCC(C)C)S(=O)(=O)O (stereo not given)
not listed: [2]
inactive: all other assays above

CCCCCCCCCC[N+](C)(CCCCCCCCCC)CCC[Si](OC)(OC)OC
active: [10] 18.4 µM | [3] 17.4 µM | [4] 20.2 µM | [7] 11 µM
not listed: [2]
inactive: all other assays above

CCCc1ccc(O)c(OC)c1
not listed: [2]
inactive: all other assays above

Nc1nc(N)nc(-c2ccccc2)n1
not listed: [2]
inactive: all other assays above

CC1CC(=O)CC(C)(C)C1 (stereo not given)
not listed: [2]
inactive: all other assays above

CCCSSCCC
not listed: [2]
inactive: all other assays above

Cc1c(Cl)cccc1Cl
not listed: [2]
inactive: all other assays above

Cc1cccc(C(C)(C)C)c1O
not listed: [2]
inactive: all other assays above

C=Cc1ccc(OC(C)=O)cc1
not listed: [2]
inactive: all other assays above
